# Results from PMC7862700, “An all-to-all approach to the identification of sequence-specific readers for epigenetic DNA modifications on cytosine”.
# Tests used:
# Assay in all cases: DAPPL (digital affinity profiling via proximity ligation, sequencing); 10 mM Tris-HCl pH 7.5, 50 mM NaCl, 1 mM DTT, 4% glycerol, room temperature, 30 min; GST-TFs on glutathione beads, 16-mer random dsDNA library, 0.1% formaldehyde crosslink after washing; high values mean tight binding
# [1] = molecular target: T1, FEV (Homo sapiens, UniProt Q99581 1-238); conditions: protein: recombinant; tags: N-terminal GST; dsDNA, one strand shown
# T1 sequence: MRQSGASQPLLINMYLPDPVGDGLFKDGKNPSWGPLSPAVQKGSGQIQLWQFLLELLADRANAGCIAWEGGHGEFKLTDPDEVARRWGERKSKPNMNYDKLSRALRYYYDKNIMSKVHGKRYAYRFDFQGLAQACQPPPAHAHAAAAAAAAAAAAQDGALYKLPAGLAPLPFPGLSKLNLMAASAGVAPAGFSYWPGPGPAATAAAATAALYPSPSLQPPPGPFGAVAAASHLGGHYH
# In short: (§1)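 Binding signal is defined as a hexamer's read frequency for one factor over its frequency for the tag-only sample. To obtain reads, GST-fused human transcription factors were expressed in yeast, captured on glutathione beads, barcoded with DNA and pooled with that sample. Pools met 200 nmole of a 16-mer random double-stranded DNA library in Tris/NaCl/DTT/glycerol buffer for 30 min at room temperature before washing, 0.1% formaldehyde crosslinking, proximity ligation (BsaI/T4 ligase, 1 h, 37 °C), PCR and Illumina NextSeq500 sequencing.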
# [2] = molecular target: ETV5 (Homo sapiens, UniProt P41161 1-510); conditions: protein: recombinant; tags: N-terminal GST; dsDNA, one strand shown
# In short: as §1
# [3] = molecular target: HSF1 (Homo sapiens, UniProt Q00613 1-529); conditions: protein: recombinant; tags: N-terminal GST; chain copies: 3; dsDNA, one strand shown
# In short: as §1
# [4] = molecular target: T2, SPIC (Homo sapiens, UniProt Q8N5J4 1-248); conditions: protein: recombinant; tags: N-terminal GST; dsDNA, one strand shown
# T2 sequence: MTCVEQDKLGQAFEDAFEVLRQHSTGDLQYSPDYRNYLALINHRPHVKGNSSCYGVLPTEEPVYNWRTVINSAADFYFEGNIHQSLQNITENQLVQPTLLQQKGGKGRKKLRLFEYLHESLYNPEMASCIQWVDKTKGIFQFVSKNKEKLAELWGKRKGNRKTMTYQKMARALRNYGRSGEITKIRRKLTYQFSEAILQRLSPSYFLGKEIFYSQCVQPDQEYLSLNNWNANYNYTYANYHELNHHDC
# In short: as §1
# [5] = molecular target: ELF4 (Homo sapiens, UniProt Q99607 1-663); conditions: protein: recombinant; tags: N-terminal GST; dsDNA, one strand shown
# In short: as §1
# [6] = molecular target: T3, ELK4 (Homo sapiens, UniProt P28324-2 1-405); conditions: protein: recombinant; tags: N-terminal GST; dsDNA, one strand shown
# T3 sequence: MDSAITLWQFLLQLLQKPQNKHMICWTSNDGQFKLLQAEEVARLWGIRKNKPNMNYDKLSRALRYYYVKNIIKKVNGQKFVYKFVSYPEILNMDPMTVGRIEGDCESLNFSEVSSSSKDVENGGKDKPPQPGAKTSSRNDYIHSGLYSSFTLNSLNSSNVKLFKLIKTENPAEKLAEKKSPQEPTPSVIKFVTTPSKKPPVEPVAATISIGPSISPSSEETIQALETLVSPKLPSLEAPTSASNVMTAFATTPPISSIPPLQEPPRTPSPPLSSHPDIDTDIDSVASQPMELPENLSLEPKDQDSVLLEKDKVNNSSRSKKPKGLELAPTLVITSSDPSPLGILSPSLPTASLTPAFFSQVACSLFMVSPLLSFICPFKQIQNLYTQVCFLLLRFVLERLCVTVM
# In short: as §1
# [7] = molecular target: T4, ETV2 (Homo sapiens, UniProt O00321 1-342); conditions: protein: recombinant; tags: N-terminal GST; dsDNA, one strand shown
# T4 sequence: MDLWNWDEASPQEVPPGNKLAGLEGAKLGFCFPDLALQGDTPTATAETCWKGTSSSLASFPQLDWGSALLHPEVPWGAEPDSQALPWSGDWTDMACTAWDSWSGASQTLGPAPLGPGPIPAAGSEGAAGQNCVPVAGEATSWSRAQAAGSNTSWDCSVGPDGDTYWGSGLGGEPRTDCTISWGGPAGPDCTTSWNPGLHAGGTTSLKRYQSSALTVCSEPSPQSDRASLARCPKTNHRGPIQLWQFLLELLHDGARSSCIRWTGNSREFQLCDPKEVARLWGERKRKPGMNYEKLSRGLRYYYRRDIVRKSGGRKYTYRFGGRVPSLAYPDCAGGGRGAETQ
# In short: as §1
# [8] = molecular target: T5, ELF3 (Homo sapiens, UniProt P78545 1-371); conditions: protein: recombinant; tags: N-terminal GST; dsDNA, one strand shown
# T5 sequence: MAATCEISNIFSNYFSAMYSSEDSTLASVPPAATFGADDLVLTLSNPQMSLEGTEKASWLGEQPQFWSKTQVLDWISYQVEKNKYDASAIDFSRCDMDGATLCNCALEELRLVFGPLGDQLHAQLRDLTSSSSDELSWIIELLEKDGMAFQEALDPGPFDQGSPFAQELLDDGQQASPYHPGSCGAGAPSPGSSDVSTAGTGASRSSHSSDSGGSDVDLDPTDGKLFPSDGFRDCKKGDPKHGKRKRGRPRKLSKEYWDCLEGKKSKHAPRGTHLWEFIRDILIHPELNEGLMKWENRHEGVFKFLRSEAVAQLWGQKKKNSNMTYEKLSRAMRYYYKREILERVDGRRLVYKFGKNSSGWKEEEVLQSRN
# In short: as §1
# [9] = molecular target: CRX (Homo sapiens, UniProt O43186 1-299); conditions: protein: recombinant; tags: N-terminal GST; dsDNA, one strand shown
# In short: as §1
# [10] = molecular target: ETV1 (Homo sapiens, UniProt P50549 1-477); conditions: protein: recombinant; tags: N-terminal GST; dsDNA, one strand shown
# In short: as §1
# [11] = molecular target: T6, ERF (Homo sapiens, UniProt P50548 1-548); conditions: protein: recombinant; tags: N-terminal GST; dsDNA, one strand shown
# T6 sequence: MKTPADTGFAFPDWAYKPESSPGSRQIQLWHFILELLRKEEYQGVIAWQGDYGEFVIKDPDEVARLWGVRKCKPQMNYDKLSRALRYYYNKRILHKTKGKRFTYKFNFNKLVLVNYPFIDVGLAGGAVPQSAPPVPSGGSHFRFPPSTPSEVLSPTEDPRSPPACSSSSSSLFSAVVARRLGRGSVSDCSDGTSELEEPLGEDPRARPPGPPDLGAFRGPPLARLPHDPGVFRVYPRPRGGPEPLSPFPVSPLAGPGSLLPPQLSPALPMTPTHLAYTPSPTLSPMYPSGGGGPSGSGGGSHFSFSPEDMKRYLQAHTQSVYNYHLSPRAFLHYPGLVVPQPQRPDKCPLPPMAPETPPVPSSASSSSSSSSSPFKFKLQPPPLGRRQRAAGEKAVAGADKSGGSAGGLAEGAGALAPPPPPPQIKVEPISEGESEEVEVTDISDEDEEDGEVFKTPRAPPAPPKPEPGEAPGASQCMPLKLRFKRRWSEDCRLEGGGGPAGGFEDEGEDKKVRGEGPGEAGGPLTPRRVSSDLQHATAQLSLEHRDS
# In short: as §1
# [12] = molecular target: T7, ETV3L (Homo sapiens, UniProt Q6ZN32 1-361); conditions: protein: recombinant; tags: N-terminal GST; dsDNA, one strand shown
# T7 sequence: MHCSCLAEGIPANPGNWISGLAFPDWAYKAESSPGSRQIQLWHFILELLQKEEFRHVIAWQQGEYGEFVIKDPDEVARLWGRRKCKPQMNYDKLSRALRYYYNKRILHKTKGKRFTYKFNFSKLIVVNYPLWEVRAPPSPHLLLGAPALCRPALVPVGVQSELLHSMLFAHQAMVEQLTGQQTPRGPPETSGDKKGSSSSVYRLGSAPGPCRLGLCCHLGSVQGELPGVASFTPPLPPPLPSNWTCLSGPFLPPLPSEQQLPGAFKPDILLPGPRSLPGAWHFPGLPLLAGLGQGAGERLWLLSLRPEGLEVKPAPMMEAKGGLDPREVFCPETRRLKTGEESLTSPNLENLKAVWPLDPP
# In short: as §1
# [13] = molecular target: T8, ETS2 (Homo sapiens, UniProt P15036 1-469); conditions: protein: recombinant; tags: N-terminal GST; dsDNA, one strand shown
# T8 sequence: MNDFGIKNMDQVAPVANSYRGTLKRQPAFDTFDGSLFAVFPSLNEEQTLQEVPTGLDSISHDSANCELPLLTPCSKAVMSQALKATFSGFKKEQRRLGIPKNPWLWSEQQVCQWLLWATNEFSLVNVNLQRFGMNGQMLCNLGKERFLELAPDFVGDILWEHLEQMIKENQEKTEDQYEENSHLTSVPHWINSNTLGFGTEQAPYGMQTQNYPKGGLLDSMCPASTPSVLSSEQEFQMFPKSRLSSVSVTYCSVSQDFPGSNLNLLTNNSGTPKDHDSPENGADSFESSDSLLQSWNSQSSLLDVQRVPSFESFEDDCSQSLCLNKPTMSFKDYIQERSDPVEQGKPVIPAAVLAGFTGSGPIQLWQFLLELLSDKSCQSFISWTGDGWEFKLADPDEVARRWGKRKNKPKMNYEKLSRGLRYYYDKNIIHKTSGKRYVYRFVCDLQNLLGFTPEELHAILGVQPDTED
# In short: as §1
# [14] = molecular target: T9, SPDEF (Homo sapiens, UniProt O95238 1-335); conditions: protein: recombinant; tags: N-terminal GST; dsDNA, one strand shown
# T9 sequence: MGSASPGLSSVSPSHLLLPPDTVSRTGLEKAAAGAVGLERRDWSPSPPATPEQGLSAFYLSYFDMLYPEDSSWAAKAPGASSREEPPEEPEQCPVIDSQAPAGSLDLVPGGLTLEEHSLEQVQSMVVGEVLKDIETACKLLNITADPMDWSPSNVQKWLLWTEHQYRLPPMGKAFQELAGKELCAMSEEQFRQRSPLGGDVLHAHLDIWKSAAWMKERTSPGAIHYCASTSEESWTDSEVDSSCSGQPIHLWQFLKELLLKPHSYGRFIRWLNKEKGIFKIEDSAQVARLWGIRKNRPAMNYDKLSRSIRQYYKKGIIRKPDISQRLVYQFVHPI
# In short: as §1
# [15] = molecular target: T10, ETV7 (Homo sapiens, UniProt Q9Y603 1-341); conditions: protein: recombinant; tags: N-terminal GST; dsDNA, one strand shown
# T10 sequence: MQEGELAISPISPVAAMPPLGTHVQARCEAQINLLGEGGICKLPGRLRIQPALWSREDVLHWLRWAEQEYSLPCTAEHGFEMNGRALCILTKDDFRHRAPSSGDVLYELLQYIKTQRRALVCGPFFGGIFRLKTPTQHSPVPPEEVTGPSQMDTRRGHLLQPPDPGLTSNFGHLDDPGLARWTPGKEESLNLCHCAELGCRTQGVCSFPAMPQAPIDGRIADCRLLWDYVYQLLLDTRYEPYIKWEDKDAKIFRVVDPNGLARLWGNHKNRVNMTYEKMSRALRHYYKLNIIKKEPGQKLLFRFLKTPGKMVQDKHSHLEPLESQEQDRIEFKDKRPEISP
# In short: as §1
# [16] = molecular target: T11, ELF5 (Homo sapiens, UniProt Q9UKW6-2 1-255); conditions: protein: recombinant; tags: N-terminal GST; dsDNA, one strand shown
# T11 sequence: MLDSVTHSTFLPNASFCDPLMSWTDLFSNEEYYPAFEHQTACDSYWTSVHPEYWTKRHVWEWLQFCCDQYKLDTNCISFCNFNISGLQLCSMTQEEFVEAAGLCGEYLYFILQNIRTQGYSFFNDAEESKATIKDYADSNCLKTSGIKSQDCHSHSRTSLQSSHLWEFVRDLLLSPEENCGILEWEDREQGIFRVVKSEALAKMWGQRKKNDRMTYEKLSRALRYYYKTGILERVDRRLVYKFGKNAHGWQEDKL
# In short: as §1
# [17] = molecular target: T12, ETV3 (Homo sapiens, UniProt P41162-2 1-143); conditions: protein: recombinant; tags: N-terminal GST; dsDNA, one strand shown
# T12 sequence: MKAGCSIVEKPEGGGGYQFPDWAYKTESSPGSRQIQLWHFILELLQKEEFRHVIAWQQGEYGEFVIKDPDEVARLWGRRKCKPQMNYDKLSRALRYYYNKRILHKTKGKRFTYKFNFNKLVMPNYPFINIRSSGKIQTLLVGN
# In short: as §1
# [18] = molecular target: ETV6 (Homo sapiens, UniProt P41212 1-452); conditions: protein: recombinant; tags: N-terminal GST; dsDNA, one strand shown
# In short: as §1
# Chain of HSF1 (Q00613 whole entry): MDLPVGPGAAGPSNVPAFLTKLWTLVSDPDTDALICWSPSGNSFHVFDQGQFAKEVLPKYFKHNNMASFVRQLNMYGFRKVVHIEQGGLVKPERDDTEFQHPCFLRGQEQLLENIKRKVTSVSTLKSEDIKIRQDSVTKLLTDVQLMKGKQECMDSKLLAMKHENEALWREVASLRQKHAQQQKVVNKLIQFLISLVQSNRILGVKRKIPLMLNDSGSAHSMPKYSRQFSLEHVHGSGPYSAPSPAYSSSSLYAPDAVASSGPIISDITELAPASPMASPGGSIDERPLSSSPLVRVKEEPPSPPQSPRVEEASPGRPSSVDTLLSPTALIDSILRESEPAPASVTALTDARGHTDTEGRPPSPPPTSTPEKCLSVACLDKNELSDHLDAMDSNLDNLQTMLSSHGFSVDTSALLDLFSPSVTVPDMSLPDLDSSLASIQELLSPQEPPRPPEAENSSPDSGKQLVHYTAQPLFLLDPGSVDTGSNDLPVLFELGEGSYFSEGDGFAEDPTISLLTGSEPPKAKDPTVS
# Chain of ELF4 (Q99607 whole entry): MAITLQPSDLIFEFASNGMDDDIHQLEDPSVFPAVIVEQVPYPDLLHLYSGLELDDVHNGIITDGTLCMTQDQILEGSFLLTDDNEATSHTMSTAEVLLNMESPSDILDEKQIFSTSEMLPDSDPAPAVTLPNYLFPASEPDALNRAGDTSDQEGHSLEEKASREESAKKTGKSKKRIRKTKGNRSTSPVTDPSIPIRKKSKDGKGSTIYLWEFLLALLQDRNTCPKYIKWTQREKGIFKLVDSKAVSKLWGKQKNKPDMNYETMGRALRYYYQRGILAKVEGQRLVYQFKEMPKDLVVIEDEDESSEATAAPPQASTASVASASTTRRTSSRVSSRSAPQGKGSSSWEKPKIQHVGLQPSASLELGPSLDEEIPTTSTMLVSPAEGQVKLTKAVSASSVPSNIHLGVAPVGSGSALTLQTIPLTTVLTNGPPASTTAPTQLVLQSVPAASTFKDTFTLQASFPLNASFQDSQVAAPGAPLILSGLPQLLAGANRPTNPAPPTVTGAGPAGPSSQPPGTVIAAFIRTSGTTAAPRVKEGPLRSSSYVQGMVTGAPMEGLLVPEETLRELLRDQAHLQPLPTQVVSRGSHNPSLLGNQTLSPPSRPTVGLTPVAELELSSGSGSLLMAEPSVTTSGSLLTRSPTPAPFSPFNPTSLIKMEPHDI
# Chain of ETV5 (P41161 whole entry): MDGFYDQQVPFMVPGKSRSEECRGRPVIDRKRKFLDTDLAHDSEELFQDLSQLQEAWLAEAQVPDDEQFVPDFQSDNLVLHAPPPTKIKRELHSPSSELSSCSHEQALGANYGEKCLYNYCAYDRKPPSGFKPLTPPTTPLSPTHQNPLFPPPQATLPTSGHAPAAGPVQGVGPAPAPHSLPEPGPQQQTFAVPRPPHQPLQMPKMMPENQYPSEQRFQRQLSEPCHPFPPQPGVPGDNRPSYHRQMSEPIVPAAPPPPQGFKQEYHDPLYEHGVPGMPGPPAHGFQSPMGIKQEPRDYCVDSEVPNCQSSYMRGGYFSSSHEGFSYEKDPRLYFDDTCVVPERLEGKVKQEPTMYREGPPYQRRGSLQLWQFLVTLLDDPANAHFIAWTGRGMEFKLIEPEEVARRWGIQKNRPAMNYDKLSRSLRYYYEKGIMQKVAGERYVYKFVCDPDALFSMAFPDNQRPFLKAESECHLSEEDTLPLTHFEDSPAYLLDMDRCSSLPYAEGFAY
# Chain of CRX (O43186 whole entry): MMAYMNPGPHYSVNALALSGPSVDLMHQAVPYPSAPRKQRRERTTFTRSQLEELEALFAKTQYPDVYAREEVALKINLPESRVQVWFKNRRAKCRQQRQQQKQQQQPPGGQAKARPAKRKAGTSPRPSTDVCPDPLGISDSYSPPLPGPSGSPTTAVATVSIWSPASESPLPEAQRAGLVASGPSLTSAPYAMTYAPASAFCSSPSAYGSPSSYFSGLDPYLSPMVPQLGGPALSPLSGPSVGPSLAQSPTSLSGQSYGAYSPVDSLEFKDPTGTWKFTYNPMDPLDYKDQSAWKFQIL
# Chain of ETV1 (P50549 whole entry): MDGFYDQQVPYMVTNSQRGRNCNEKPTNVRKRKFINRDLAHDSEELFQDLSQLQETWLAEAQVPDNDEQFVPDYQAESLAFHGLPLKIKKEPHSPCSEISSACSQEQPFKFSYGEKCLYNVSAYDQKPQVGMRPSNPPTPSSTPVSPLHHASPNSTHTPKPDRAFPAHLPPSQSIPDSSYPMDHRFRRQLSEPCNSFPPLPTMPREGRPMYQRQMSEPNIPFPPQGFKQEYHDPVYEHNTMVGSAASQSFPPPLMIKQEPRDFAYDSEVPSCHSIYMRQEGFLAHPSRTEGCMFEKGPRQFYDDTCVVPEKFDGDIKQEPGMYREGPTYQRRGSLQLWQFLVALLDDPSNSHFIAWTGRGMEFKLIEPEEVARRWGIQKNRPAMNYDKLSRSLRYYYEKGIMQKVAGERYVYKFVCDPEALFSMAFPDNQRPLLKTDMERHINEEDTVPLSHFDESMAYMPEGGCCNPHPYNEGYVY
# Chain of ETV6 (P41212 whole entry): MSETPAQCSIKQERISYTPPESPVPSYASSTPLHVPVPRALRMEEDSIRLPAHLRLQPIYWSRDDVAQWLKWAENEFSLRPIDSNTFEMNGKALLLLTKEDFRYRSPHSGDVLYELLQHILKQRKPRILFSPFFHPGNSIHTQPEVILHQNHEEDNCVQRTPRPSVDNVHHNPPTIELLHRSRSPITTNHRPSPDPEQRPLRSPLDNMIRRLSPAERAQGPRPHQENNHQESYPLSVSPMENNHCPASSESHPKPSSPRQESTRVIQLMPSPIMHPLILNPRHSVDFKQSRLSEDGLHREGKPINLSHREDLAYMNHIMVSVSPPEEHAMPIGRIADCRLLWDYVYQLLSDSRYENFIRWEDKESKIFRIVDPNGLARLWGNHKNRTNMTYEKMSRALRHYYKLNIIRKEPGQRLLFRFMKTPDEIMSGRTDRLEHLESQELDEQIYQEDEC
sequence,measurement,setting,value
TCACTT,binding signal,[1],"1.99 fold enrichment (6-mer frequency, TF over GST control)"
same,binding signal,[2],"1.75 fold enrichment (6-mer frequency, TF over GST control)"
same,binding signal,[3],"1.14 fold enrichment (6-mer frequency, TF over GST control)"
same,binding signal,[4],"1.62 fold enrichment (6-mer frequency, TF over GST control)"
same,binding signal,[5],"1.74 fold enrichment (6-mer frequency, TF over GST control)"
same,binding signal,[6],"1.74 fold enrichment (6-mer frequency, TF over GST control)"
same,binding signal,[7],"1.72 fold enrichment (6-mer frequency, TF over GST control)"
same,binding signal,[8],"1.62 fold enrichment (6-mer frequency, TF over GST control)"
same,binding signal,[9],"1.23 fold enrichment (6-mer frequency, TF over GST control)"
same,binding signal,[10],"1.67 fold enrichment (6-mer frequency, TF over GST control)"
same,binding signal,[11],"1.56 fold enrichment (6-mer frequency, TF over GST control)"
same,binding signal,[12],"1.5 fold enrichment (6-mer frequency, TF over GST control)"
same,binding signal,[13],"1.69 fold enrichment (6-mer frequency, TF over GST control)"
same,binding signal,[14],"1.73 fold enrichment (6-mer frequency, TF over GST control)"
same,binding signal,[15],"1.63 fold enrichment (6-mer frequency, TF over GST control)"
same,binding signal,[16],"1.79 fold enrichment (6-mer frequency, TF over GST control)"
same,binding signal,[17],"1.55 fold enrichment (6-mer frequency, TF over GST control)"
same,binding signal,[18],"1.67 fold enrichment (6-mer frequency, TF over GST control)"
